Measured values taken from the supplement of paper PMC10849652.
About 7,900 targets were measured; listed, in parts, are those with a hit and a random draw of the rest. About 0.6% of all pairs of compound and target were hits.

Assays:
Experiment in all cases: log2 fold change, soluble protein after heating vs DMSO (PISA); higher = thermal stabilisation; K562 cells, 10 uM, 30 min; active = over 0.2 and 3.5 SD of the protein, either way, in both replicates (recomputed)
[1] = compound: CS(=O)(=O)c1ccc(-c2cnc(N)c(C(=O)Nc3ccccc3)n2)cc1
Procedure, shortened: (§1)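 K562 cells at 2×10^6 cells/mL were exposed to 10 μM compound for 30 min, then aliquots were heated for 3 min across 48°C-58°C, pooled, and extracted in PBS containing 0.5% NP-40 at 4°C. The supernatant after 21,000xg for 90 min was taken as soluble protein and measured by TMTpro 16plex LC-MS/MS with channel sums equalised. Thermal stability is reported relative to control samples, with values from duplicates. Fold changes are given on a log2 scale.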

crizotinib = compound: C[C@@H](Oc1cc(-c2cnn(C3CCNCC3)c2)cnc1N)c1c(Cl)ccc(F)c1Cl [crizotinib]
Procedure, shortened: as §1

[2] = compound: C[C@@H]1COCCN1C2=NC(=NC(=C2)C3(CC3)S(=O)(=O)C)C4=C5C=CNC5=CC=C4
Procedure, shortened: as §1

[3] = compound: C[C@H](C1=CC=C(C=C1)C(=O)NC2=C3C=CNC3=NC=C2)N
Procedure, shortened: as §1

duvelisib = compound: C[C@H](Nc1ncnc2nc[nH]c12)c1cc2cccc(Cl)c2c(=O)n1-c1ccccc1 [duvelisib]
Procedure, shortened: as §1

gandotinib = compound: Cc1cc(Nc2cc(CN3CCOCC3)c3nc(C)c(Cc4ccc(Cl)cc4F)n3n2)n[nH]1 [gandotinib]
Procedure, shortened: as §1

tozasertib = compound: Cc1cc(Nc2cc(N3CCN(C)CC3)nc(Sc3ccc(NC(=O)C4CC4)cc3)n2)n[nH]1 [tozasertib]
Procedure, shortened: as §1

[4] = compound: Cc1cc(SCc2sc(-c3ccc(C(F)(F)F)cc3)nc2C)ccc1OCC(=O)O
Procedure, shortened: as §1

doramapimod = compound: Cc1ccc(-n2nc(C(C)(C)C)cc2NC(=O)Nc2ccc(OCCN3CCOCC3)c3ccccc23)cc1 [doramapimod]
Procedure, shortened: as §1

ispinesib = compound: Cc1ccc(C(=O)N(CCCN)[C@@H](c2nc3cc(Cl)ccc3c(=O)n2Cc2ccccc2)C(C)C)cc1 [ispinesib]
Procedure, shortened: as §1

bafetinib = compound: Cc1ccc(NC(=O)c2ccc(CN3CC[C@H](N(C)C)C3)c(C(F)(F)F)c2)cc1Nc1nccc(-c2cncnc2)n1 [bafetinib]
Procedure, shortened: as §1

[5] = compound: Cc1cccc(CC(=O)N2CCc3c2ccc(-c2cn(C)c4ncnc(N)c24)c3F)n1
Procedure, shortened: as §1

dasatinib = compound: Cc1nc(Nc2ncc(C(=O)Nc3c(C)cccc3Cl)s2)cc(N2CCN(CCO)CC2)n1 [dasatinib]
Procedure, shortened: as §1

[6] = compound: Cn1cc(-c2ccc3c(c2)CCN3C(=O)Cc2cccc(C(F)(F)F)c2)c2c(N)ncnc21
Procedure, shortened: as §1

[7] = compound: Cn1cc(-c2ccc3nnc(C(F)(F)c4ccc5ncccc5c4)n3n2)cn1
Procedure, shortened: as §1

tipifarnib = compound: Cn1cncc1[C@@](N)(c1ccc(Cl)cc1)c1ccc2c(c1)c(-c1cccc(Cl)c1)cc(=O)n2C [tipifarnib]
Procedure, shortened: as §1

mubritinib = compound: FC(F)(F)c1ccc(/C=C/c2nc(COc3ccc(CCCCn4ccnn4)cc3)co2)cc1 [mubritinib]
Procedure, shortened: as §1

nilotinib = compound: Cc1cn(-c2cc(NC(=O)c3ccc(C)c(Nc4nccc(-c5cccnc5)n4)c3)cc(C(F)(F)F)c2)cn1 [nilotinib]
Procedure, shortened: as §1

[8] = compound: Cc1nc(Nc2n[nH]c3c2CN(C(=O)N[C@H](CN(C)C)c2ccccc2)C3(C)C)c2sccc2n1
Procedure, shortened: as §1

[9] = compound: Cc1ncc(-c2ccnc(Nc3ccc(S(C)(=O)=O)cc3)n2)n1C(C)C
Procedure, shortened: as §1

Measured: log2 fold change

RAF1 isoform 2 (UniProt P04049)
inactive: [1] 0.023 | crizotinib -0.305 | [2] -0.135 | [3] -0.092 | duvelisib 0.068 | gandotinib 0.131 | tozasertib 0.093 | [4] 0.035 | doramapimod 0.133 | ispinesib -0.145 | bafetinib -0.062 | [5] -0.168 | dasatinib -0.191 | [6] 0.181 | [7] -0.144 | tipifarnib -0.185 | mubritinib -0.286

RAB3IL1 (UniProt E9PK89)
inactive: [1] 0.036 | crizotinib -0.003 | [2] 0.163 | [3] -0.211 | gandotinib 0.154 | tozasertib -0.099 | doramapimod -0.07 | ispinesib 0.07 | bafetinib -0.053 | [5] 0.01 | nilotinib -0.007 | [8] -0.189 | [9] -0.101 | [6] 0.258 | [7] 0.056 | tipifarnib -0.035

RNF2 (UniProt Q99496)
Sequence of UniProt Q99496 (Q99496 whole entry, looked up): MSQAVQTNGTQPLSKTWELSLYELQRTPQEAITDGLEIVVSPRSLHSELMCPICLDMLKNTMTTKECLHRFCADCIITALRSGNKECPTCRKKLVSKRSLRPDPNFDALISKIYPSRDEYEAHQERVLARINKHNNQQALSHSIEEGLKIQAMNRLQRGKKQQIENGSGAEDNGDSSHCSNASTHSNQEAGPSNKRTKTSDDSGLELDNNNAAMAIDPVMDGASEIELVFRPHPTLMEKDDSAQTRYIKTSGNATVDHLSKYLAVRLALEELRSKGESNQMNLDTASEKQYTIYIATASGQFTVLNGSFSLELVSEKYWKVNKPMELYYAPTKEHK
inactive: [1] 0.008 | crizotinib -0.028 | [2] -0.013 | [3] -0.105 | duvelisib -0.033 | gandotinib -0.091 | tozasertib 0.149 | [4] 0.073 | doramapimod -0.093 | bafetinib -0.102 | [5] 0.022 | nilotinib 0.065 | [8] -0.214 | dasatinib -0.106 | [9] 0.061 | [6] -0.005 | tipifarnib -0.026 | mubritinib -0.031

SAP30 (UniProt O75446)
Sequence of UniProt O75446 (O75446 whole entry, looked up): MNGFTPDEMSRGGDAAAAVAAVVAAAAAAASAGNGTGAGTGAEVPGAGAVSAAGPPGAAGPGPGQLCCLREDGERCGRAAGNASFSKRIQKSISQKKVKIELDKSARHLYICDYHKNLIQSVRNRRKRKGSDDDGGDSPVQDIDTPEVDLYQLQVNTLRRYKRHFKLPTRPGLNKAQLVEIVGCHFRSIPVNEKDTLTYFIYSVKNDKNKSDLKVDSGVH
inactive: [1] -0.087 | crizotinib 0.012 | [2] -0.047 | [3] 0.098 | duvelisib -0.09 | gandotinib 0.162 | [4] 0.124 | doramapimod -0.088 | [5] 0.076 | nilotinib 0.083 | [8] 0.01 | dasatinib -0.008 | [9] 0.006 | [6] -0.073 | tipifarnib 0.068 | mubritinib -0.118

RELA (UniProt Q04206)
Sequence of UniProt Q04206 (Q04206 whole entry, looked up): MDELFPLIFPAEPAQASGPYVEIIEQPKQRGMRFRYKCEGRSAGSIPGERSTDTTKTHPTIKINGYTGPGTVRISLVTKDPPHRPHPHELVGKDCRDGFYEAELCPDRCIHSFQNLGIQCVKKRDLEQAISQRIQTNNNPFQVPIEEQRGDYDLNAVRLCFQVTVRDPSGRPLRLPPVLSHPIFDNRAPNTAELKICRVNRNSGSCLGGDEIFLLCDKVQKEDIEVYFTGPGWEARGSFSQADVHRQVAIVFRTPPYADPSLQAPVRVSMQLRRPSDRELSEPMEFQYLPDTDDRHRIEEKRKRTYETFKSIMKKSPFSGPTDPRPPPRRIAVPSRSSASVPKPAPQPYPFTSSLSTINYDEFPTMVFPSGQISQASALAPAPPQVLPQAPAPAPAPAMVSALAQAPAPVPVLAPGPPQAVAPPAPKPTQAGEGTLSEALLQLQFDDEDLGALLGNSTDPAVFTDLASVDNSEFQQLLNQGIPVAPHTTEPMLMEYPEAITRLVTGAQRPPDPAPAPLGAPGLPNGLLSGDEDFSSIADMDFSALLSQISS
active: [8] -0.295
inactive: [1] 0.03 | crizotinib 0.036 | [2] 0.005 | [3] -0.029 | duvelisib 0.018 | gandotinib -0.086 | tozasertib 0.059 | [4] 0.055 | ispinesib 0.017 | bafetinib -0.04 | [5] 0.006 | nilotinib -0.023 | [9] -0.031 | [6] 0.04 | [7] -0.047 | tipifarnib -0.04 | mubritinib 0.044

RPS27A (UniProt P62979)
inactive: [1] 0.05 | crizotinib 0.053 | [2] -0.229 | [3] 0.088 | duvelisib -0.218 | gandotinib 0.347 | tozasertib 0.013 | [4] 0 | doramapimod -0.049 | ispinesib -0.047 | bafetinib 0.147 | [5] 0.023 | nilotinib 0.056 | [8] 0.2 | dasatinib 0.119 | [9] 0.007 | [6] -0.172 | [7] 0 | tipifarnib 0.079 | mubritinib -0.121

SLC12A5 (UniProt Q9H2X9)
Sequence of UniProt Q9H2X9 (Q9H2X9 whole entry, looked up): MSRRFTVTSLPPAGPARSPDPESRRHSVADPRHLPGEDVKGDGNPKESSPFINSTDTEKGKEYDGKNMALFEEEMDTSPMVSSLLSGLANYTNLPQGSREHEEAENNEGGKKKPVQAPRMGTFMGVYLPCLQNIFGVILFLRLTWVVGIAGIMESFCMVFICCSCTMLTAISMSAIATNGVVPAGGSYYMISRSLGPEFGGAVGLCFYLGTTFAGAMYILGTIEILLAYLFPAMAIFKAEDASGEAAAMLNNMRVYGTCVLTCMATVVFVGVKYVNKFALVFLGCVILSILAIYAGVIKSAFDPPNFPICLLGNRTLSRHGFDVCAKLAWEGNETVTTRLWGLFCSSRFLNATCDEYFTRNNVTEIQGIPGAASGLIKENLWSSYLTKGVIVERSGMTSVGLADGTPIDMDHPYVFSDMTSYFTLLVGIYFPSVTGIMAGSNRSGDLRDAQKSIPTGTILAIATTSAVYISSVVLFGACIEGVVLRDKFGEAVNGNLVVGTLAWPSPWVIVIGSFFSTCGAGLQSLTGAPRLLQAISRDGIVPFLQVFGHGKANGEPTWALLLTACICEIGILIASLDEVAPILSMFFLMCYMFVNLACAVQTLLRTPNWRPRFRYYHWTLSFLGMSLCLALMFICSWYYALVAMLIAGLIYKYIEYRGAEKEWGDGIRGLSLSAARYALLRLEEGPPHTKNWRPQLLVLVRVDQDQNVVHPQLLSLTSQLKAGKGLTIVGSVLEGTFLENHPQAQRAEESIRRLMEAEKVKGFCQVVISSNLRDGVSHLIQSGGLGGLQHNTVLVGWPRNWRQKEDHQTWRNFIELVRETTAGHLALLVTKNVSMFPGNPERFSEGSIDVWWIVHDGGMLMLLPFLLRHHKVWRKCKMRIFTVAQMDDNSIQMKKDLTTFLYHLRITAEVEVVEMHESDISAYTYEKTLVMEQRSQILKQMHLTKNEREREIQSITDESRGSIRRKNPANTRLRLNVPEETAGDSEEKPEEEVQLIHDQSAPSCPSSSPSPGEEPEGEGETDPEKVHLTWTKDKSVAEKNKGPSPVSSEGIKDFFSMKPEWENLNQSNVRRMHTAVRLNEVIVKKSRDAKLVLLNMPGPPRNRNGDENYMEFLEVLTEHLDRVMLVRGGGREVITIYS
inactive: [1] 0.089 | crizotinib 0.001 | [2] 0.028 | [3] 0.027 | duvelisib -0.07 | tozasertib -0.039 | [4] 0.083 | doramapimod 0.234 | bafetinib 0.009 | dasatinib -0.034 | [6] 0.002 | tipifarnib 0.117 | mubritinib -0.001

RBM48 isoform 2 (UniProt Q5RL73)
Sequence of UniProt Q5RL73 (Q5RL73 whole entry, looked up): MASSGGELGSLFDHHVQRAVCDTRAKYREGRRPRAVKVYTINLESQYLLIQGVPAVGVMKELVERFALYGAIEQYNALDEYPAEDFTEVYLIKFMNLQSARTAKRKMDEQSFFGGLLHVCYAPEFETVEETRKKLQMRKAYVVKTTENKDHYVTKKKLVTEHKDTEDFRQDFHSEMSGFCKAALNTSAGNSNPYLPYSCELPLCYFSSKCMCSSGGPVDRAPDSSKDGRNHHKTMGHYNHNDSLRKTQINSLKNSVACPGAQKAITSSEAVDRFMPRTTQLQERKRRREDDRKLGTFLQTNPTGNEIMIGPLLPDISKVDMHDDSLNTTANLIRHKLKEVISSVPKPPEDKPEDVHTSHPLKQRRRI
inactive: [1] 0.081 | crizotinib 0.25 | [2] -0.069 | [3] -0.06 | gandotinib 0.152 | tozasertib -0.245 | doramapimod 0.041 | ispinesib 0.072 | bafetinib 0.118 | [5] -0.012 | nilotinib 0.13 | [8] -0.006 | [9] -0.034 | [6] 0.047 | [7] -0.457 | tipifarnib 0.127

RSRC2 (UniProt Q7L4I2)
active: [8] -2.11
inactive: [1] 0.02 | crizotinib 0.022 | [2] -0.018 | [3] -0.095 | duvelisib 0.002 | gandotinib 0.052 | tozasertib -0.058 | [4] -0.039 | doramapimod -0.022 | ispinesib 0.087 | bafetinib -0.091 | [5] -0.091 | nilotinib 0 | dasatinib 0.002 | [9] -0.028 | [6] -0.007 | [7] -0.056 | tipifarnib 0.012 | mubritinib 0.02

RBM8A (UniProt Q9Y5S9)
active: crizotinib 0.287
inactive: [1] 0.012 | [2] 0.007 | [3] 0.025 | duvelisib 0.019 | gandotinib 0.069 | tozasertib -0.015 | [4] 0.025 | doramapimod -0.078 | ispinesib 0.099 | bafetinib -0.013 | [5] -0.014 | nilotinib -0.047 | [8] -0.063 | dasatinib 0.001 | [9] 0.126 | [6] -0.02 | [7] 0.065 | tipifarnib 0.019 | mubritinib 0.013

RAB8B (UniProt Q92930)
Sequence of UniProt Q92930 (Q92930 whole entry, looked up): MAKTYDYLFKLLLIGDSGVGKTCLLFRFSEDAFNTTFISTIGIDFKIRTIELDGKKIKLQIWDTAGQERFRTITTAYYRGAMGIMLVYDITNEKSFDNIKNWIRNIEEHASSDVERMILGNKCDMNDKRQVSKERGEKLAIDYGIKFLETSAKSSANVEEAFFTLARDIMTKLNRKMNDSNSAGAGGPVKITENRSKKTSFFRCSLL
inactive: [1] -0.212 | crizotinib 0 | [2] -0.046 | [3] -0.345 | duvelisib -0.028 | gandotinib -0.086 | tozasertib -0.076 | [4] 0.005 | doramapimod 0.034 | ispinesib 0.01 | bafetinib -0.008 | [5] 0.085 | nilotinib 0.059 | [8] -0.036 | dasatinib 0.015 | [9] -0.043 | [6] 0.031 | [7] -0.016 | tipifarnib -0.088 | mubritinib -0.062

SH2D1B (UniProt O14796)
Sequence of UniProt O14796 (O14796 whole entry, looked up): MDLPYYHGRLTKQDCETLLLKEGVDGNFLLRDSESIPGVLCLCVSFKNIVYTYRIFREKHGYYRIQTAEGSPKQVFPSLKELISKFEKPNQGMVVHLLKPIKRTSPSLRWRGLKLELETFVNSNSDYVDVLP
active: crizotinib -0.765 | dasatinib -1.18
inactive: [1] -0.031 | [2] 0.075 | [3] -0.201 | duvelisib 0.102 | gandotinib -0.692 | tozasertib -0.479 | [4] -0.08 | doramapimod -0.072 | ispinesib 0.06 | [5] 0.018 | nilotinib -0.421 | [8] -0.319 | [9] 0.005 | [6] -0.358 | [7] -0.069 | tipifarnib 0.045 | mubritinib -0.187

SCAMP2 (UniProt H3BUB6)
inactive: [1] 0.085 | crizotinib 0.128 | [2] -0.011 | [3] 0.317 | duvelisib 0.166 | tozasertib -0.159 | [4] -0.305 | doramapimod -0.088 | ispinesib -0.258 | bafetinib -0.226 | nilotinib -0.056 | [8] 0.03 | dasatinib 0 | [9] -0.069 | [6] 0.062 | [7] 0.095 | tipifarnib 0.188 | mubritinib 0.023

SFXN5 (UniProt Q8TD22)
Sequence of UniProt Q8TD22 (Q8TD22 whole entry, looked up): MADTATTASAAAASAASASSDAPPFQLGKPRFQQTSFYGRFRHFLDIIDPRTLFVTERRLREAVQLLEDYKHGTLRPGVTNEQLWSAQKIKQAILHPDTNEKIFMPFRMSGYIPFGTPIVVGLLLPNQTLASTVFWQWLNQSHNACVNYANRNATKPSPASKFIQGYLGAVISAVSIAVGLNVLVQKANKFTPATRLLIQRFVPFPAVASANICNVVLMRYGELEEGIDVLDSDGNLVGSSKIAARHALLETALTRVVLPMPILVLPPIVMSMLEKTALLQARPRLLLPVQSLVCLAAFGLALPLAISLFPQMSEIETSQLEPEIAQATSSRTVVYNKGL
inactive: [1] 0.144 | crizotinib 0.021 | [2] 0.073 | [3] -0.137 | duvelisib -0.07 | gandotinib -0.026 | tozasertib -0.015 | [4] 0.076 | doramapimod -0.055 | ispinesib 0.049 | [5] 0.017 | nilotinib -0.052 | [8] 0.049 | dasatinib 0.084 | [9] 0.134 | [6] 0.107 | [7] 0.093 | tipifarnib 0.022 | mubritinib 0.041
active: bafetinib -0.3

SESN2 (UniProt P58004)
Sequence of UniProt P58004 (P58004 whole entry, looked up): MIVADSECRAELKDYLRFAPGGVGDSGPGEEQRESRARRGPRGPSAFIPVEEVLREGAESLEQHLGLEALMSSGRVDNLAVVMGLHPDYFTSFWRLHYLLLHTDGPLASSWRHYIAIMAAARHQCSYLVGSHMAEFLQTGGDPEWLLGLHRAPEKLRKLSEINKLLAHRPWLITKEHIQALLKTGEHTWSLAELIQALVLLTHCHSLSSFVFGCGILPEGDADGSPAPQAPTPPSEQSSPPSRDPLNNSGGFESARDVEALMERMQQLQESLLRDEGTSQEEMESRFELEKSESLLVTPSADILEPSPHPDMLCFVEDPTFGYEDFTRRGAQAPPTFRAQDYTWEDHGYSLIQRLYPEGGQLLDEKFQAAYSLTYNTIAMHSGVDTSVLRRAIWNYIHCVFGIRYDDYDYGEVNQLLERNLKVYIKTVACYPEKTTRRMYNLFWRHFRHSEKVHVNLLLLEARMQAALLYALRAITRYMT
inactive: [1] 0.042 | crizotinib -0.191 | [2] -0.028 | [3] 0.077 | duvelisib -0.018 | gandotinib -0.046 | tozasertib 0 | [4] 0.006 | doramapimod 0.192 | ispinesib -0.322 | bafetinib -0.09 | [5] 0.136 | nilotinib -0.02 | [8] -0.207 | dasatinib -0.034 | [9] -0.063 | [6] 0.069 | [7] -0.069 | tipifarnib -0.213 | mubritinib 0.042

SCPEP1 (UniProt Q9HB40)
inactive: [1] -0.03 | [2] -0.041 | [3] -0.028 | duvelisib 0.083 | gandotinib 0.127 | tozasertib -0.03 | [4] 0.032 | doramapimod -0.032 | ispinesib -0.163 | [5] -0.013 | nilotinib 0.028 | [8] -0.006 | dasatinib -0.007 | [9] -0.004 | [6] 0.023 | [7] 0.034 | tipifarnib 0.026 | mubritinib 0.04
active: crizotinib -0.254 | bafetinib -0.499

SH3GL1 (UniProt Q99961)
Sequence of UniProt Q99961 (Q99961 whole entry, looked up): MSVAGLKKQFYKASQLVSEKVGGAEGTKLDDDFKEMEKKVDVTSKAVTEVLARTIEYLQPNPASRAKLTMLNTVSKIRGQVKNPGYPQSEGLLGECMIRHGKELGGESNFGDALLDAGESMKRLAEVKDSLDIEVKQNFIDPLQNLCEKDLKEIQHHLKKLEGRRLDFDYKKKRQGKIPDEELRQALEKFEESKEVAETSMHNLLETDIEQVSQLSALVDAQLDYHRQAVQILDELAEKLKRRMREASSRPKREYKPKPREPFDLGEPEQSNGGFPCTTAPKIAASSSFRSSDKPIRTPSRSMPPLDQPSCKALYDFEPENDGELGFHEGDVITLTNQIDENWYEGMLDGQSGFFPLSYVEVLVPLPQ
inactive: [1] 0.067 | crizotinib -0.144 | [2] 0.024 | [3] 0.062 | duvelisib 0.019 | gandotinib -0.031 | tozasertib 0.045 | [4] 0.103 | doramapimod 0.007 | ispinesib -0.156 | bafetinib -0.018 | [5] 0.069 | nilotinib -0.084 | [8] -0.18 | dasatinib -0.262 | [9] -0.014 | [6] 0.055 | [7] 0.02 | tipifarnib -0.114 | mubritinib 0.122

RPS6KA3 (UniProt P51812)
Sequence of UniProt P51812 (P51812 whole entry, looked up): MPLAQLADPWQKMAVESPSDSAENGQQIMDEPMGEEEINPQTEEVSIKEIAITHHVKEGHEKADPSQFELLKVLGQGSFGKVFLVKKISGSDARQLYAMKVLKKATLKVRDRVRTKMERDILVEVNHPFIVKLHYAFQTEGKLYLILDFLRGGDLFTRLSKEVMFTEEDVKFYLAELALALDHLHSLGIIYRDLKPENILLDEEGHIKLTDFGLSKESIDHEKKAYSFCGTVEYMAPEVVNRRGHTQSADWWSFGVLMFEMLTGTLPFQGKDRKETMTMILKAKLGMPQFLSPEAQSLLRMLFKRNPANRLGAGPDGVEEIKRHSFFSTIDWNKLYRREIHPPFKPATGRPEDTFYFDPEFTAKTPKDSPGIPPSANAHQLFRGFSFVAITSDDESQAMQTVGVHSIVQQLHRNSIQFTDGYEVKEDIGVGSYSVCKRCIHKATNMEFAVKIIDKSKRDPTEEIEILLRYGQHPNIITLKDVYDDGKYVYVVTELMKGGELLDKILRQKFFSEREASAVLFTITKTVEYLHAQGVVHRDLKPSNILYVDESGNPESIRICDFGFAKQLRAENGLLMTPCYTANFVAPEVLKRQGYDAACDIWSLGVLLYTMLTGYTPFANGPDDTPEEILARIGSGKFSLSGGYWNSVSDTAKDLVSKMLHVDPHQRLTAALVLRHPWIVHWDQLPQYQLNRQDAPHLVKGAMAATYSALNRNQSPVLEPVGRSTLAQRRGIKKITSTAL
active: [8] -0.798
inactive: [1] 0.023 | crizotinib -0.107 | [2] 0.024 | [3] -0.177 | duvelisib 0.02 | gandotinib -0.019 | tozasertib 0.103 | [4] 0.032 | doramapimod -0.066 | ispinesib -0.017 | bafetinib -0.065 | [5] 0.046 | nilotinib 0.035 | dasatinib -0.195 | [9] -0.019 | [6] -0.022 | [7] 0.031 | tipifarnib -0.028 | mubritinib 0.02
